SKKanGAS inh: blocks kanamycin growth of S. pyogenes SKKanGAS strain; BacTiter-Glo, 6 h; inhibition, % at 7.5 µM; hit rate 1.3% among 300,000;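 active = mean replicate score, as percent of positive control median, at least 50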;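 note: strain carries kanamycin resistance gene driven by streptokinase promoter and grows in 40 µg/ml kanamycin; loss of luminescence reflects streptokinase promoter inhibition or plain growth inhibition; 0% = median of DMSO wells and 100% = positive control at its reference dose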
TIM10 inh: growth inhibitors of TIM10 yeast strain | AID 463195 | inhibition, % at 10 µM | hit rate 1.4% among 330,000 | S. cerevisiae TIM10 strain growth, BacTiter-Glo luminescence, 24 h;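 active = inhibition of 40% or more at the single tested concentration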;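 note: wild-type TIM10 isogenic control strain grown at permissive 25 °C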
NALP1 yeast inh: inhibitors of NALP1 inflammasome in yeast | S. cerevisiae NALP1/ASC/caspase-1 growth, X-gal OD620, 72 h | AID 2071 | hit rate 0.61% among 280,000 | inhibition, % at 10 µM; in the data active = inhibition mostly above about 24%, no sharp cut-off; inactive = mostly below about 32%
tim23-1 inh: tim23-1 yeast growth inhibition. inhibition, % at 20 µM. S. cerevisiae tim23-1 growth, BacTiter-Glo luminescence, 24 h. AID 463212. hit rate 1.3% among 330,000;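 active = growth inhibition of the mutant yeast at or above 50%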;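 note: temperature-sensitive mutant grown at 25 °C; plate controls were DMSO-treated mutant yeast for no effect and medium wells lacking yeast for full effect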
tim10-1 inh: tim10-1 yeast growth inhibition; S. cerevisiae tim10-1 ts strain growth, BacTiter-Glo, 24 h; inhibition, % at 20 µM; hit rate 2.2% among 330,000; AID 463190;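 active = inhibition of at least 40%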;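 note: mutant grown at 25 °C; 0% = DMSO wells with yeast and 100% = wells holding no yeast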
PfHsp90 yeast 2: reduces growth (ATP signal) of yeast expressing P. falciparum Hsp90 | hit rate 0.32% among 310,000 | S. cerevisiae expressing PfHsp90, BacTiter-Glo ATP, 48 h; yeast lacking PDR1 and PDR3 efflux regulators | inhibition, % at 9.4 µM;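 active = every replicate shows inhibition above about 80%, whatever the replicate mean, limit read from the data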;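 note: 0% = DMSO neutral controls and 100% = 20 µM radicicol positive controls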
tim10 confirm: confirmation of TIM10 yeast growth inhibitors; shares compounds with TIM10 inh; S. cerevisiae tim10 strain growth, BacTiter-Glo luminescence, 24 h; inhibition, % at 10 µM; hit rate 63% among 4,600; AID 463215;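 active = inhibition of yeast growth at or above a set limit in either of two replicates at 10 µM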;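 note: this counterscreen used the strain with wild-type TIM10; 0% = yeast with DMSO and 100% = medium wells lacking yeast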
An asterisk follows results filed as active; . = not tested or not shown; ! = repeats disagree. Only some compounds are listed: those with a hit (about 4.8% of all), similar ones and a draw of the others.

SMILES	SKKanGAS inh	TIM10 inh	NALP1 yeast inh	tim23-1 inh	tim10-1 inh	PfHsp90 yeast 2	tim10 confirm
COc1cc2c(cc1NC(=O)COC(=O)[C@@H](NS(=O)(=O)c1cccc(Cl)c1)C(C)C)oc1ccccc12	34.5	21.5	26.3	18.1	23.2	-18.4	.
CCOC(=O)CCCCCN1C(=O)c2cccc3cccc(c23)C1=O	1.2	-7.6	.	16.7	-24.9	-1.3	.
CCCOc1ccc(Cc2nn3c(=O)/c(=C/c4ccco4)sc3nc2=O)cc1	-1.8	20.1	3.7	24.3	19.7	-39.6	.
Cc1nnc(-c2cccc(Br)c2)c2cn(-c3ccccc3)nc12	8.9	45.7*	.	27.5	31.6	-43.4	46.3*
CCCN(C(=O)COC(=O)CC1CCCCC1)c1c(N)n(Cc2ccccc2)c(=O)[nH]c1=O	1.5	-3.9	.	-10.6	-10.8	.	.
N#CCCn1cc(C(=O)Nc2ccc([N+](=O)[O-])cc2)c(-c2cccs2)n1	-3.3	10.2	22.0	33.7	32.8	-4.2	.
COc1cc(C(O)P(=O)(OC2CCCCC2)c2ccc(N(C)C)cc2)cc(OC)c1OC (stereo unspecified)	-7.5	17.6	2.1	5.6	15.5	.	.
CN(CC(=O)NCc1ccccc1)Cc1cccc(F)c1	-0.6	.	7.9	.	.	-41.3	.
O=C(c1ccco1)N1CCN(C(=O)c2ccc(-c3cccc(C(F)(F)F)c3)o2)CC1	3.1	-13.0	.	23.3	0.2	-22.5	.
CN(C)/C=N/c1cc(=O)n(C)c(=O)n1Cc1ccccc1	5.5	-5.5	19.1	-1.5	-5.1	-6.5	.
COc1cc2nc(-c3ccc(Br)o3)oc(=O)c2cc1OC	-6.5	30.8	2.8	19.2	26.7	-7.7	.
Cc1ccc(NS(=O)(=O)c2ccc(NC(=O)c3ccc(Br)o3)cc2)c(C)c1	44.4	41.9*	33.9	16.9	25.8	.	2.3
O=C(Nc1ccccc1C(=O)NCCc1ccccc1)c1ccco1	6.8	97.4*	-7.0	23.2	20.7	-18.3	-10.4
Cc1cc(C)c(NS(=O)(=O)c2cccc3cccnc23)c(C)c1	5.9	13.9	10.0	27.1	22.5	33.5	.
O=C(CCc1nc2ccccc2c(=O)[nH]1)NCCN1C(=O)S/C(=C\c2ccc(OC(F)F)cc2)C1=O	.	.	.	.	.	-3.1	.
N/C(=N\OC(=O)c1cccc([N+](=O)[O-])c1)c1cccnc1	-6.9	18.2	13.7	4.9	31.4	7.8	.
COc1ccc(Cc2nc(C)cc(Cl)n2)cc1[N+](=O)[O-]	-1.6	41.9*	13.5	-8.5	-3.6	-10.7	-4.0
O=C(Nc1c(F)cccc1F)c1cnc(N2CCN(c3ccccn3)CC2)c2ccccc12	1.1	43.2*	11.7	30.8	34.8	-13.5	38.2*
O=C(c1c(Cl)nc2sccn12)N(C(=O)c1c(Cl)nc2sccn12)c1ccc(Cl)cn1	-5.6	42.0*	16.4	47.7	27.2	0.3	21.6
CCC(C(=O)NCc1ccc(F)cc1)N(CCc1ccccc1)C(=O)c1snc(C(N)=O)c1N (stereo unspecified)	6.0	21.2	7.6	21.6	6.4	-3.0	.
CC1(C)c2[nH]c3ccccc3c2C[C@@H]2C(=O)N(Cc3ccccc3F)C(=O)N21	18.1	40.6*	.	27.2	36.5	-11.9	25.6
COc1ccc(Nc2ccc(N3C(=O)CC(C)C3=O)cc2[N+](=O)[O-])cc1OC (stereo unspecified)	17.7	-3.9	-1.5	-3.6	-6.4	1.2	.
Cc1ccc(Cl)cc1N1CCN(C(=O)c2ccc3nc[nH]c3c2)CC1	-2.8	47.9*	31.7	39.7	31.1	-5.9	36.6*
O=C(/C=C\c1ccccc1)Oc1cccc2cccnc12	1.4	-1.0	-20.0	43.2	5.6	4.9	.
O=C(Nc1ccc(C2CC2(Cl)Cl)cc1)c1ccccc1Br (stereo unspecified)	-0.8	41.2*	22.1	42.0	32.3	9.4	19.1
SMILES	SKKanGAS inh	TIM10 inh	NALP1 yeast inh	tim23-1 inh	tim10-1 inh	PfHsp90 yeast 2	tim10 confirm
COc1ccc(CN(C)CC(=O)c2c(N)n(Cc3ccccc3)c(=O)n(C)c2=O)c(OC)c1	5.1	23.8	.	18.9	18.4	-4.6	.
COc1ccc(N2CCN(C(=O)c3ccc(Oc4ccc(C(F)(F)F)cn4)cc3)CC2)cc1	0.6	44.3*	14.7	26.1	24.4	4.1	40.7*
COc1ccc(NC(=O)CSc2nc(C)cc(C)n2)cc1	-3.8	-0.2	-5.8	2.8	-2.7	12.9	.
COc1ccc(/C=N/NC(=O)c2cc3c(OC)ccc(OC)c3[nH]2)cc1O	-0.7	3.1	-1.0	14.1	18.1	-3.2	.
O=C(Nc1ccc2nn(-c3ccccc3)nc2c1)c1ccco1	7.2	54.2*	-7.8	30.3	22.1	26.1	50.5*
CCCN1C(=O)C(=O)c2cc(C)ccc21	.	-2.4	.	18.4	-11.2	17.7	.
CC1CN(S(=O)(=O)c2cccc(C(F)(F)F)c2)C(C)N1C(=O)N1CCOCC1 (stereo unspecified)	1.7	-0.6	-3.7	8.1	19.4	-20.0	.
Cc1ccc(C(=O)C[n+]2cc(-c3ccc(C)cc3)n3c2CCCCC3)cc1	12.5	46.4*	20.1	19.7	30.2	12.6	15.0
c1ccn2cc(-c3ccc4c(c3)OCCO4)nc2c1	7.6	12.0	21.3	31.1	19.4	40.0	.
Oc1ccc(-c2nc3ccc4ccccc4c3c3c2CCC3)cc1O	12.8	41.4*	17.0	35.5	13.7	97.7*	36.4*
Cc1cc(C)c(C#N)c(OCC(=O)c2ccc(Br)cc2)n1	-7.6	0.0	14.6	14.0	21.8	-6.0	.
CC1=CC(C)(C)N(C(=O)c2ccccc2)c2ccc(C)cc21	62.8*	46.1*	4.5	-6.4	26.3	-0.5	-9.3
CCc1ccc(NC2=CC(=O)CC(C)(C)C2)cc1	6.5	-12.9	0.6	20.3	26.6	-13.5	.
O=C(NC12CC3CC(CC(C3)C1)C2)N(Cc1ccccc1)Cc1ccncc1	-2.8	44.0*	-2.2	36.5	29.6	.	32.0*
O=C1COc2ccc(-c3csc(=Nc4ccc(OC(F)F)cc4)n3CC3CCCO3)cc2N1 (stereo unspecified)	2.4	40.3*	-15.9	5.5	28.7	.	38.4*
O=C(NCc1ccccc1)c1cc2ccccc2oc1=O	-2.1	5.3	-3.3	8.6	-1.3	-3.6	.
COc1ccc(N2C(=O)/C(=C\c3ccco3)N=C2SCC(=O)N(C(C)C)C(C)C)cc1Cl	2.1	40.8*	13.9	29.8	30.7	0.9	9.1
Cc1cccc(OCCCCc2c(C)n[nH]c2C)c1	-4.7	40.4*	15.5	37.9	23.6	-3.1	38.8*
Cc1cc2[nH]c3c(c[n+](C)c4ccccc34)c2cc1C	4.9	65.9*	-23.8	47.7	38.2	43.6	58.5*
CN(C)c1ccc(P(=O)(OCc2ccccc2)C(O)c2ccc(Cl)cc2)cc1 (stereo unspecified)	3.6	-2.9	9.2	28.0	17.1	3.1	.
